These results are taken from ChEMBL document CHEMBL4513216, “Probing the Open Global Health Chemical Diversity Library for Multistage-Active Starting Points for Next-Generation Antimalarials” (ACS Infect Dis, 2020).

In all, about 69,000 compounds went through this assay and about 8,600 (12%) showed an effect of 50% or more. This is one part of a sample in which strong results are shown more often than they occur.

The subject of this assay is Plasmodium berghei. Nature of the assay: Screen against P. berghei liver stage (PbLuc), transformed with Luciferase, at 10uM. Type of assay: functional, HepG2. Conditions: tested at 10 uM.
Consider `O=C(NCC1CCOCC1)[C@@H]1C[C@@H]2CCN(Cc3ccco3)C[C@H]2O1`, for which the INHIBITION stood at 2.74%.
To `Cc1sc2nc(C(F)(F)F)nc(N3CCC(NS(C)(=O)=O)CC3)c2c1C` belongs 34.4%; to `O=C1Nc2ccccc2CC12CCCN2Cc1ccccn1` (stereo not given), 27.5%; to `Cc1cccc(=O)n1CCC(=O)N1CC[C@@](O)(C2CCC2)[C@H](C)C1`, 47.6%.
For `CN1CCN(C[C@H]2OC[C@@H]3CCN(Cc4ccsc4)C[C@@H]32)CC1`, the INHIBITION is 22.4%.
With `COc1ccc(CN(C)[C@@H]2CN(C(=O)c3cccs3)C[C@H]2O)cc1` the figure was 24.5%.
To `CC(=O)N1CCC(c2nccnc2Nc2cnccn2)CC1` belongs -21.6%.
With `O=C1CCC2(CCC(NC3CCOCC3)CC2)N1Cc1ccccc1` (stereo not given) the figure was -47.9%.
With `Cc1csc(C2CCCCN2C(=O)c2c[nH]c(C)n2)n1` (stereo not given), the INHIBITION is reported as 1.75%.
On to `Cc1cnc(C(=O)N2CCN(c3ncc4c(n3)CCOC4)CC2)cn1`, for which the INHIBITION was 27.4%.
To `COc1ccc(C(C)NC(=O)Cn2ccc(=O)n(C)c2=O)cc1F` (stereo not given) belongs -29.8%; to `CC(C(=O)NCC(C)(C)c1ccc2c(c1)OCO2)n1ccnc1` (stereo not given), 29.8%; to `Cc1nc(C)n(CC2CCCN2Cc2cn3cc(Cl)ccc3n2)n1` (stereo not given), 15.3%.
With `O=C1CCCN1C1CCCN(CCn2cc(Cl)cn2)C1` (stereo not given) the figure was -63.5%; with `Cc1cc(=O)n(CC(=O)Nc2ccc(Cl)cc2)nc1C`, 25%.
With `O=C(CCN1CCc2c(ncn2C2CC2)C1)NC1CCCC1` the figure was -45.6%.
Consider `CC(C)(C)c1ncc(S(C)(=O)=O)c(C2CCCNC2)n1` (stereo not given), for which the INHIBITION came out at 25.3%.
To `CN1CCc2onc(Cn3cccc3)c2C1` belongs -7.24%; to `CCS(=O)(=O)NC[C@]12COC[C@H]1CN(Cc1ccsc1)C2`, 53.9%; to `CCCN(Cc1ccccc1O)C(=O)Nc1cnn(CCOC)c1`, 59.7%.
With `COc1cccc(CC(=O)N2CC[C@@H]3[C@H](CC2)N(C)CCS3(=O)=O)c1` the figure was 45.4%.
With `Cc1nc(CN2C(=O)CC3(CCN(C(N)=O)CC3)c3ccccc32)cs1` the figure was 36.4%; with `Cc1[nH]c2cc(C3CCCCN3C(=O)C3CC3)nn2c(=O)c1C` (stereo not given), -3.02%; with `Cc1cnn(CCNCC(=O)Nc2ccc(Cl)cn2)c1`, -106%.
For the molecule `O=C(CN1CCC(c2ccnn2CCO)CC1)NCc1ccco1`, the INHIBITION was 58.5%.
With `CCOc1ccc(Cl)c(C(=O)N2CCCN(CC(N)=O)CC2)n1` the figure was 47%; with `Cn1cc(-c2ncc3c(c2C(=O)O)CCN(CC2CCOC2)C3)cn1` (stereo not given), 17.7%.
To `COC(=O)C1=C(C)N=C2SCC(=O)N2C1c1cnn(C)c1C` (stereo not given) belongs 22.6%.
With `Cc1nn(C)c(C)c1-c1ccc(=O)n(C(C)C(=O)NC2CCCCC2)n1` (stereo not given) the figure was 47.6%; with `CCCn1ncc(CN(Cc2cccnc2)Cc2cccs2)c1C`, -4.87%.
Take `Cc1csc(NC(=O)[C@@H]2C[C@H]3[C@H](CCN3c3ncccn3)O2)n1`: the INHIBITION was -16.2%.
To `Cc1cc(C(=O)N2CCCC(c3ccc(C(=O)O)cc3)C2)c(C)o1` (stereo not given) belongs 9.52%; to `CCCc1nc(N(C)Cc2ccco2)c2c(n1)c(C)nn2CC`, -6.42%.
Consider `CC(C)NC(=O)C1CN(Cc2ccsc2)Cc2ccnn2C1` (stereo not given), for which the INHIBITION is on record as 37.9%.
To `CCOCC1CN(Cc2cnn(C)c2)Cc2cnn(C)c21` (stereo not given) belongs 35.7%; to `Cc1cccc(NC(=O)c2cnc(C3CCCNC3)cn2)n1` (stereo not given), 10.4%; to `c1ccc(N2CC[C@@H]3CN(Cc4ccncc4)CCO[C@@H]3C2)cc1`, 65.1%.
To `NC(=O)CCn1cc(CNCCCc2ccncc2)c2ccccc21` belongs -71.1%; to `Cn1ncc2ccc(C3CCCN(Cc4ccsc4)C3)nc21` (stereo not given), 33.45%.
To `Cc1cc(CS(=O)(=O)C(C)C(=O)N(C)c2ccccc2)on1` (stereo not given) belongs 59.4%; to `COc1ncccc1CN1C[C@H]2CCN(c3ncccn3)C[C@H]2C1`, 56.4%; to `O=C(CC1CC1)N[C@@H]1CN(C(=O)c2ccsc2)C[C@@H]2CCCO[C@@H]21`, 63.8%.
Regarding `CC(C)c1noc(CS(=O)(=O)Cc2nc(C(C)C)no2)n1`, the INHIBITION came out at 34.2%.
To `CN1CCC2(COCc3cnc(N4CCOCC4)nc32)C1` (stereo not given) belongs 51.3%; to `O=C(CCc1ccsc1)N1CCCC(N2CCNC2=O)C1` (stereo not given), -5.26%; to `COc1cccc(-c2n[nH]cc2-c2nc(CN3CCCC3)no2)c1`, 34%.
As for `O=C(c1ccc(F)cc1F)N(CC(F)(F)F)C1CCOCC1`, the INHIBITION was 3.04%.
To `COC(=O)c1ccc(N2CCN(C(=O)c3cnc(C)cn3)C(C)C2)cc1` (stereo not given) belongs 66.7%; to `CC(C)N(C(=O)CCc1cccc(F)c1)C1CCOCC1`, -6.34%.
To `CC(=O)N1CCC(Cc2cncc(-c3c(C)n[nH]c3C)n2)C1` (stereo not given) belongs 28%.
